# GCN5L2 inh: qHTS Assay for Inhibitors of GCN5L2; Histone acetyltransferase KAT2A (Homo sapiens), Q92830; GCN5L2 HAT assay, ThioGlo1 CoA-SH fluorescence; Potency, µM (highest dose often 58.9 µM), for the others: at the top dose activity change, negative = inhibition, hits mostly inhibitors; 390,000 tested, 0.21% active; AID 504327, 2011; further: potency means the concentration at half of the fitted maximal effect; on the % scale 0 is the no-effect control and ±100 the full control effect
#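 GCN5L2 (20nM final) in 50mM HEPES, 0.1mM EDTA pH 7.5, 0.01% Tween-20 was preincubated 15 min at room temperature with compound, then given ThioGlo1 (50uM), H3(1-25) peptide (75uM) and acetyl-CoA (70uM); CoA-thiol fluorescence (Ex340/Em540) was read at 0 and 20 min.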
# PI5P4K alpha inh: qHTS for Inhibitors of phosphatidylinositol 5-phosphate 4-kinase (PI5P4K); Phosphatidylinositol 5-phosphate 4-kinase type-2 alpha (Homo sapiens), P48426; PI5P4Kalpha enzyme, ADP-Glo luminescence, 60 min; active compounds read low; max response, %; 330,000 tested, 1.2% active; active means max response of -50% or lower; inconclusive means between -30% and -50%; inactive means -30% or higher; further: value at the top dose of about 77 µM; on the % scale 0 is the no-effect control and ±100 the full control effect
#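 ADP-Glo luminescence end-point after a 60 min room-temperature kinase reaction. PI5P4Kalpha and substrate in HEPES pH 7.4 buffer with EGTA, 0.1% CHAPS and 5% DMSO; ATP at 5 microM final.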
# JMJD2A Tudor inh: qHTS Assay for Inhibitors of JMJD2A-Tudor Domain. 390,000 tested, 4.4% active. AID 504339, 2011. Potency, µM (series often up to 114 µM), without a hit: top-dose activity change, negative = inhibition, most hits filed as inhibitors. Lysine-specific demethylase 4A (Homo sapiens), O75164. AlphaScreen JMJD2A-Tudor / H3K4me3 peptide binding; further: potency means the concentration at half of the fitted maximal effect; on the % scale 0 is the no-effect control and ±100 the full control effect; nearly all actives have a fitted effect of over 50% in size
# HP1b binding inh: HTS for Inhibitors of HP1-beta Chromodomain Interactions with Methylated Histone Tails. AlphaScreen HP1-beta / biotin-H3K9me3 peptide binding. Potency, µM (doses to about 114 µM), for inactives: top-dose activity change, negative = inhibition, most hits filed as inhibitors. 390,000 tested, 0.56% active. AID 540317, 2011; further: potency means the concentration at half of the fitted maximal effect; nearly all actives have a fitted effect of over 70% in size
#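 AlphaScreen: HP1-beta (50 nM) preformed 30 min with biotin-H3(1-18)K9me3 peptide (50 nM) in PBS pH 7.4, 0.01% Tween-20. Compound added for 30 min at RT, then streptavidin donor/nickel chelate acceptor beads (10 ug/mL) for 30 min.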
# PLK1 PBD inh: qHTS for Inhibitors of PLK1-PDB (polo-like kinase 1 - polo-box domain): Primary Screen; 360,000 tested, 2.8% active; Potency, µM, without a hit: max response, negative = inhibition, actives largely listed as inhibitors; Plk1 PBD binding of FITC phosphopeptide, fluorescence polarization; AID 720504, 2013; Serine/threonine-protein kinase PLK1 (Homo sapiens), P53350; further: potency means the concentration at half of the fitted maximal effect; series mostly up to about 57 µM; on the % scale 0 is the no-effect control and ±100 the full control effect; nearly all actives have a fitted effect of over 65% in size
# BAZ2B block: qHTS Assay for Inhibitors of BAZ2B; AlphaScreen BAZ2B-H3K14Ac peptide displacement; Potency, µM (top dose mostly 114 µM), for inactives: at the top dose activity change, negative = inhibition, usual class: inhibitors; 360,000 tested, 4.4% active; further: potency means the concentration at half of the fitted maximal effect; on the % scale 0 is the no-effect control and ±100 the full control effect; nearly all actives have a fitted effect of over 60% in size
#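 Multi-concentration screen (max 110 uM) measuring displacement of acetylated histone H3 peptide from BAZ2B by AlphaScreen, using 50 nM protein, 50 nM peptide and 10 ug/mL streptavidin donor plus Ni-chelate acceptor beads.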
# * marks the source's active call; other numbers are inactive results; ? = inconclusive; . = not tested or not shown; [ ] = another dose, or the depositor's remark. An excerpt weighted towards active compounds, which were near 7% of everything screened. Unless noted, the call rests on the fitted dose curve; in most records, active means well fitted curve in the direction sought with a large enough effect; inconclusive means small, poorly fitted or top-dose-only effect, or another doubt; inactive means no such curve, though single readings can be large; an effect the other way counts as inactive or inconclusive.
SMILES,GCN5L2 inh,PI5P4K alpha inh,JMJD2A Tudor inh,HP1b binding inh,PLK1 PBD inh,BAZ2B block
Cc1ccc(-c2cc(C(=O)N3CCN(c4ncccn4)CC3)c3cc(Br)ccc3n2)o1,1%,-73*,35µM*,?,6.7µM*,?
COc1ccc(Cc2nn3c(-c4ccccc4OC)nnc3s2)cc1,2%,0,?,-19%,?,3%
Cc1ccc(CO/N=C\Cc2snc(Sc3ncc(C(F)(F)F)cc3Cl)c2C#N)cc1,-9%,-29,?,?,-3%,35µM*
Fc1ccc(CN2CCSCC2)cc1Br,0%,.,3.2µM*,?,1%,50µM*
CNC(=O)c1ccc2nc(-c3ccccc3)c(-c3ccccc3)nc2c1,.,.,-10%[57.1 µM],9%[57 µM],.,.
Cc1cc2c(s1)c1cnn(Cc3c(F)ccc(C)c3Cl)c(=O)c1n2C,.,.,-13%,.,.,.
O=C1C=CC(=O)N1c1ccccc1N1C(=O)C=CC1=O,.,-89*,2.8µM*,2.8µM*,1.5µM*,.
Cc1ccc(/C=C2\SC(N3CCCC3)=NC2=O)cc1,1%,.,.,.,.,-2%
CCC(C)NC(=O)C1CCC(CNS(=O)(=O)c2ccc3c(c2)N(C(C)=O)CCO3)CC1 (stereo not drawn),-3%,-12,?,-1%,27µM*,-11%
CCOC(=O)c1cc2ccccc2n1C1CCN(C)CC1,.,14,.,.,-8%,.
CCCCn1c(SCC(=O)NC2CCCC2)nnc1-c1ccco1,2%,-12,-7%,22%,-7%,0%
COc1ccc(C2C(=O)N(C3CCCCC3)CC(=O)N2CCc2ccc(OC)c(OC)c2)cc1 (stereo not drawn),12%,.,-21%,4%,.,-3%
CCc1ccc(NC(=O)CC2C(=O)N(c3ccc(Cl)cc3)C(=O)N2Cc2cccs2)cc1 (stereo not drawn),-10%,.,9%,30%,.,-11%
CC(C)CC(=O)Nc1nnc2n1CCS2,-1%,.,-24%,12%[57 µM],.,-2%
COCCn1c(C)cc(C(=O)COC(=O)c2ccc([N+](=O)[O-])o2)c1C,-2%,-2,?,4%,-3%,45µM*
Nc1ccc(C(O)(C(F)(F)F)C(F)(F)F)cc1,0%,.,?,13%,-7%,-3%
C/C=C/c1ccc(OCC(=O)N(C)CC(=O)Nc2ccc(F)cc2)c(OC)c1,-2%,-1,-16%,1%,2%,3%
O=S(=O)(O)c1cc(O)c2c(N=Nc3ccc(Nc4ccccc4)c4c(S(=O)(=O)O)cccc34)cc(S(=O)(=O)O)cc2c1,13µM*,.,.,.,.,.
CCCCn1c(N)c(N(CCC(C)C)C(=O)C2CC(=O)N(c3ccc(OC)cc3OC)C2)c(=O)[nH]c1=O (stereo not drawn),-8%,-2,-15%,39%,0%,-3%
CCc1ccc(-n2c(=O)c3sc4ccccc4c3n(CC(=O)N(CC)Cc3ccccc3)c2=O)cc1,-2%,.,3%,52%,.,-15%
CC(C)CCN1C(=O)N(c2ccccc2)C(=O)C1CC(=O)Nc1ccc(Cl)cc1 (stereo not drawn),-2%,.,-5%,49%,.,3%
CN(Cc1ccccc1)C(=O)C1CCN(S(=O)(=O)c2ccc3nc4c(c(C(=O)O)c3c2)CCCC4)CC1,-19%,-19,-32%,4%[57 µM],?,50µM*
Cc1ccc(CN(C)C(=O)COC(=O)CSc2ccc([N+](=O)[O-])cc2)cc1,-6%,-25,-34%,?,13µM*,-24%
Cc1cc(C)nc(N/N=C/C2=C(O)CC(c3ccc(F)cc3)CC2=O)n1 (stereo not drawn),-3%,-2,32µM*,44%,-5%,22µM*
CCCCN(C(=O)CSc1ncn[nH]1)c1c(N)n(Cc2ccccc2)c(=O)[nH]c1=O,5%,-2,-18%,27%,-5%,-2%
